EP2 modulator: EP2 receptor modulators, cAMP readout, primary screen, cell-based, HTRF cAMP, PGE2 stimulation; Prostaglandin E2 receptor EP2 subtype (Homo sapiens), P43116; EP2-expressing cells, cAMP HTRF FRET, PGE2 co-stimulation; induction, % at 25 µM; actives 0.83% (n = 260,000); AID 940, 2007;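 active means compounds whose cAMP rise, as percent of the full-agonist control response, exceeds 60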;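 further: rat C6 glioma line stably carrying human EP2 under a CMV promoter; the protocol text gives 20 µM as final concentration; 100% = response of wells given 1 µM PGE2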
S1P4 agonist: S1P4 receptor agonists, primary screen, cell-based. S1P4-expressing cell line, agonist reporter assay. activation, % at 4.98 µM. actives 0.35% (n = 220,000). AID 1509, 2009; in the data active means activation above about 11%;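 further: 0% = DMSO vehicle and 100% = reference agonist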
Target sequence (O95977 whole entry, looked up): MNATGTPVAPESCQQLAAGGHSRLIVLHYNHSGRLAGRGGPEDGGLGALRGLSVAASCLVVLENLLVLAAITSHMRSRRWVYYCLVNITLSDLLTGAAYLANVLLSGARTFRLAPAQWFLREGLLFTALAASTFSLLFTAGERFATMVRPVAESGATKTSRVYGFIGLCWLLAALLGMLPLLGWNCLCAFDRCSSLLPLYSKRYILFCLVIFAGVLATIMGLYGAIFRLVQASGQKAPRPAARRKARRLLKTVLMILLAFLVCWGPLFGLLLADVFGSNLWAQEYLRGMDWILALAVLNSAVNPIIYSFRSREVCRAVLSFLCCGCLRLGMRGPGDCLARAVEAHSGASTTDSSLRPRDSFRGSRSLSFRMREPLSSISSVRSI
S1P4 antag: S1P4 receptor antagonists, primary screen, cell-based; inhibition, % at 4.98 µM; Sphingosine 1-phosphate receptor 4 (Homo sapiens), O95977; actives 0.26% (n = 220,000); S1P4-expressing cells, antagonist mode, reporter read-out; in the data active means inhibition above about 29%;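 further: 0% = wells stimulated with agonist and 100% = vehicle wells without agonist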
PGE2 EP2 inh: human EP2 receptor antagonists, primary screen, TR-FRET cAMP, C6 glioma cells; C6 glioma cells expressing human EP2; cells stimulated with saturating PGE2; actives 0.52% (n = 260,000); inhibition, % at 25 µM; AID 1422, 2008;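 active means percent inhibition above 40 after rounding to a whole number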;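 further: rat C6 glioma host cells with rolipram phosphodiesterase inhibitor present; the protocol text gives 20 µM as final concentration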
S1P3 antag: S1P3 receptor antagonists, primary screen, cell-based | Sphingosine 1-phosphate receptor 3 (Homo sapiens), Q99500 | actives 0.27% (n = 170,000) | CHO S1P3 NFAT-BLA reporter, FRET fluorescence, antagonist mode | AID 485, 2006 | inhibition, % at 4.98 µM;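 active means inhibition above the plate cutoff, the mean inhibition of test wells on that plate plus 3 SD, cut at about 28% in these data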;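 further: cells challenged with S1P at its EC80 of 0.8 µM; blue over green emission ratio from cleaved BLA substrate after 4 h stimulation; 0% = S1P-stimulated wells and 100% = unstimulated DMSO-only wells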
* hit, by the source's call; / = not tested or not shown; ! = repeats disagree. The list is not random: actives were taken first. Their share in the collection is about 1.9%.

SMILES	EP2 modulator	S1P4 agonist	S1P4 antag	PGE2 EP2 inh	S1P3 antag
Cc1ccccc1C(C(=O)NCc1ccco1)N(C(=O)Cn1nnc2ccccc21)C1CC1 (centres undefined)	-11	/	/	15	/
Nc1ccc2nc(-c3cccs3)[nH]c2c1	4	0	-22	93*	/
Cc1ccc2cc(CN(CC3CCCO3)S(=O)(=O)c3ccc(F)cc3)c(=O)[nH]c2c1C (centres undefined)	-15	/	/	11	/
COc1ccccc1N(C(=O)c1cncc(Br)c1)c1nc(-c2ccc(C)cc2)cs1	64*	1	-18	6	0
COc1ccc(C2=NN(C(C)=O)C(c3cccc(OC)c3OC)C2)cc1 (centres undefined)	-36	/	/	15	/
C=CCOc1ccccc1NC(=O)c1cnc(C(C)(C)C)nc1	6	/	/	13	/
COc1ccc(-c2nn(CCN(C)C)c(=O)o2)c2ccccc12	-67	/	/	10	/
Cc1c(C(=O)N2CCC3(CC2)NC(=O)c2ccccc2N3)oc2ccccc12	-20	/	/	5	/
CCCNC(=O)CCSc1nc(-c2ccc(OC)cc2)cc(C(F)(F)F)n1	-7	/	/	16	/
O=S(=O)(O)c1ccc2cc(N=Nc3cc(S(=O)(=O)O)c4cccnc4c3O)ccc2c1	16	/	/	52*	/
CCCc1nn(CC(=O)NC(C)(C)C)c(=O)c2cc3ccsc3n12	-27	/	/	/	/
COCCNC(=O)C(OC(=O)c1cccs1)c1ccccc1F (centres undefined)	5	/	/	14	/
CCCNc1nc2c(c(=O)n(C)c(=O)n2C)n1Cc1ccc(F)cc1	21	1	-15	9	85*
CN1CCN(CCCN2c3ccccc3Sc3ccc(C(F)(F)F)cc32)CC1	-21	1	-10	41*!	-20
COc1ccc2nc(NC(=O)CSc3nc(C4CC4)nc4ccccc34)sc2c1	-38	/	/	4	/
CN(C)Cc1ccc(C(C)(C)C)cc1-c1cc(C(C)(C)C)ccc1CN(C)C	9	/	/	51*	/
Cc1oc(-c2ccccc2)cc1C(=O)Nc1ccccc1	-33	1	1	13	/
O=C(CSc1ccccn1)Nc1cccc(F)c1	-34	/	/	13	/
Cc1nc2cc(Cl)c(NC(=O)C3CCCCC3)cc2c(=O)n1Cc1ccccc1	106*	/	/	5	/
CCc1ccccc1NC1c2ccccc2C(=O)N1Cc1ccco1 (centres undefined)	39	0	-27	11	75*
CCOC(=O)c1cc(-c2ccccc2)nc2ccc(C)cc12	66*	1	-2	4	-14
N#Cc1c(NC(=O)C(F)(F)F)sc2c3c(=O)c4ccccc4c(=O)c=3oc3ccccc3c12	-6	/	/	42*	/
Cc1cc(C)cc(OCC(=O)Nc2sc3c(c2C(N)=O)CCC3)c1	-16	/	/	32	/
CS(=O)(=O)N1CCN(c2ncnc3c(-c4ccc(Cl)cc4)nsc23)CC1	-36	/	/	13	/
COc1ccccc1CC(=O)NC(CC(C)C)c1nc2cccnc2n1C(C)C (centres undefined)	6	/	/	/	/
SMILES	EP2 modulator	S1P4 agonist	S1P4 antag	PGE2 EP2 inh	S1P3 antag
COc1ccc(CN(Cc2cccn2C)S(=O)(=O)c2ccccc2)cc1	69*	0	-2	14	-2
CC(C)(C)C(=O)[C@H]([C@@H](c1ccccc1)N1CCOCC1)N1CCOCC1	30	/	/	49*	/
N#Cc1c(-c2ccccc2)c(-c2ccccc2)nn(CC(=O)NNC(=O)Nc2ccc(Cl)cc2)c1=O	2	-1	10	79*	-7
Fc1cccc(Oc2nc3ccccc3n3cccc23)c1	62*	1	-16	14	/
COc1ccccc1C1(O)CCN(Cc2ccnc3ccc(Cl)cc23)CC1	-71	/	/	2	/
COc1cccc(CN(Cc2ccco2)C(c2ccc(F)cc2)c2nnnn2C(C)(C)C)c1 (centres undefined)	1	1	-5	14	64*
CC1(C)CCC2=C(O1)c1ccccc1C(=O)C2=O	-31	/	/	41*	/
Cc1nn2c(C(F)(F)F)c3c(nc2c1-c1ccccc1)CCC3	62*	1	-19	7	-10
CN(C)C/C=C(/c1ccc(Br)cc1)c1cccnc1	1	/	/	43*!	/
CCC(=O)Nc1ccccc1-c1nc2ccccc2s1	3	/	/	20	/
NC(N)=N[C@@H]1C(O)[C@H](N=C(N)N)[C@@H](O)C(O)[C@H]1O (some centres undefined)	1	/	/	51*	/
COC(=O)[C@@H]1O[C@H](SCCN)[C@@H](O)[C@H](O)[C@H]1O	21	/	/	50*	/
N#CC1=C(N)Oc2n[nH]c(-c3cccs3)c2C1c1cccs1 (centres undefined)	-20	-2	-2	52*	/
CC(C(=O)N1C2CCC1CC(O)(c1ccco1)C2)c1ccccc1 (centres undefined)	-17	/	/	/	/
COc1ccc(Nc2cnn(-c3nc4ccccc4s3)c(=O)c2Cl)cc1	-76	0	-20	61*	7
CN(C)c1cc(=O)n2c(n1)SCCC2	21	-1	2	6	/
Cc1n[nH]c(C)c1N1C(=O)c2cccc3cc(Br)cc(c23)C1=O	17	-2	2	14	/
Cc1cc(C(=O)NCC(=O)OCC(=O)N(C2CCCCC2)C2CCCCC2)ccc1[N+](=O)[O-]	63*	1	-2	4	3
CCOC(=O)N1CCN(c2ncnc3c2[nH]c2ccc(F)cc23)CC1	-25	1	-20	17	/
c1ccc(Nc2nc(-c3ccncc3)nc3ccccc23)cc1	-6	2	-3	3	7
Cn1c(SCC(=O)O)nc2sc3c(c2c1=O)CCCC3	36	/	/	11	/
CN1CCCC1CCNc1ccc2sc3ccccc3c(=O)c2c1 (centres undefined)	/	/	/	44*	/
CC1(C)Cc2ccccc2-c2nc3n(c(=O)c21)CCCS3	64*	-1	3	8	-2
CCc1nn(CC(=O)NC2(c3cccc(F)c3)CCCC2)c(=O)c2cc3ccsc3n12	-48	/	/	/	/
Cc1cc(N/N=C/c2ccc(O)cc2O)nc(-c2ccccc2O)n1	-57	2	-25	80*	2
CCOc1ccc(OCC)c(NC(=O)CN2CCN(CC)CC2)c1	3	-1	-10	9	/
CC(=O)Nc1ncc(C(C)(C)C)s1	34	/	/	18	/
COc1ccc(OC)c(NC(=O)CSc2ncccc2C(=O)O)c1	11	-2	-1	17	19
COc1ccccc1NC(=O)Nc1nn(C)c2cccc(OC)c12	75*	1	-1	12	12

Screening results as filed in PubChem BioAssay.
